# Test results from the supplement of paper PMC11150407.
# Counter-ions that a name gives are not always drawn. The campaign covered roughly 2,100 compounds. About 180 (8.6%) showed an effect of 50% or more. Only a selection was taken, and strong results are over-represented in it overall.
# Test system: MOLM1 and UCSD/AML1 (averaged)
# Test: cell viability relative to DMSO control (POC); higher = less growth inhibition
# Settings: 1 µM; 72 h
# Description: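 Primary viability screen in the 3q26 EVI1-high AML cell lines MOLM1 and UCSD/AML1 (1.5e3 cells/well, 384-well), compounds at 1 uM for 72 h. ATP CellTiter-Glo read-out given as percent of viable cells over DMSO control (POC), averaged over duplicates. DMSO was the negative control and 5 uM etoposide the positive control. This mapping covers the MicroSource Spectrum and Selleck anticancer libraries (drug names).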
row,Compound,cell viability [%]
1,O=c1cc(-c2ccccc2)oc2cc(O)c(O)cc12,96.6
2,COc1cc(Nc2ncc3c(n2)-c2ccc(Cl)cc2C(c2c(F)cccc2OC)=NC3)ccc1C(=O)O [MLN8237 (Alisertib)],49.6
3,C=C1[C@H]2CC[C@@]3(C)[C@H](c4ccoc4)OC(=O)C[C@]13O[C@H]1C[C@H](O)C(C)(C)[C@H](CC(=O)OC)[C@]12C [3-DEOXY-3beta-HYDROXYANGOLENSIC ACID METHYL ESTER],97.7
4,C[C@@H]1CC[C@@]2(OC1)O[C@H]1C[C@H]3[C@@H]4CC=C5C[C@@H](O)CC[C@]5(C)[C@H]4CC[C@]3(C)[C@H]1[C@@H]2C,93.7
5,O=c1cc(-c2ccc(O)cc2)oc2cc(O[C@@H]3O[C@H](CO)[C@@H](O)[C@H](O)[C@H]3O)cc(O)c12,104
6,O=C(O)c1cc2ccccc2[nH]1,118
7,O=C(O)CCC(=O)c1ccc(-c2ccccc2)cc1,93.4
8,O=C(O)CCCc1ccccc1,90.8
9,O=C(O)CCc1nc(-c2ccccc2)c(-c2ccccc2)o1,45.5
10,C[C@]1(O)C[C@@H](c2nc(-c3ccc4ccc(-c5ccccc5)nc4c3)c3c(N)nccn32)C1 [OSI-906 (Linsitinib)],100
11,O=C(Nc1cccc(Cl)c1)Nc1ncc(CCNc2ncnc3ccsc23)s1 [SNS-314 Mesylate],60
12,CC1(C)[C@@H](O[C@H]2O[C@H](C(=O)O)[C@@H](O)[C@H](O)[C@H]2O[C@@H]2O[C@H](C(=O)O)[C@@H](O)[C@H](O)[C@H]2O)CC[C@]2(C)[C@H]3C(=O)C=C4[C@@H]5C[C@@](C)(C(=O)O)CC[C@]5(C)CC[C@@]4(C)[C@]3(C)CC[C@@H]12,96.4
13,COc1cc(/C=C/C(=O)O)cc(OC)c1OC,118
14,COc1cc([C@@H]2c3cc4c(cc3[C@@H](O[C@@H]3O[C@@H]5CO[C@@H](c6cccs6)O[C@H]5[C@H](O)[C@H]3O)[C@H]3COC(=O)[C@H]23)OCO4)cc(OC)c1O [Teniposide (Vumon)],12.4
15,COc1cc([C@@H]2c3cc4c(cc3[C@@H](O[C@@H]3O[C@@H]5CO[C@@H](c6cccs6)O[C@H]5[C@H](O)[C@H]3O)[C@H]3COC(=O)[C@H]23)OCO4)cc(OC)c1O,27.5
16,COc1cc([C@@H]2c3cc4c(cc3[C@@H](O[C@@H]3O[C@@H]5CO[C@@H](C)O[C@H]5[C@H](O)[C@H]3O)[C@H]3COC(=O)[C@H]23)OCO4)cc(OC)c1O,59.4
17,C[C@@H]1CC[C@@]2(OC1)O[C@H]1C[C@H]3[C@@H]4CC[C@H]5C[C@@H](O)CC[C@]5(C)[C@H]4CC[C@]3(C)[C@H]1[C@@H]2C,97.1
18,CCC[C@H](NC(=O)/C(C#N)=C/c1cccc(Br)n1)c1ccccc1,57.8
19,COc1ccc(C=CC(=O)O)cc1OC,106
20,CC(=O)c1c(O)cc(O)cc1O,106
21,O=C(NC1CCCCC1)NC1CCCCC1,120
22,O=C(O)C(=O)O.[NH-]C1CCCCC1[NH-].[Pt+2] (centres undefined) [Oxaliplatin (Eloxatin)],41.3

row,Compound,cell viability [%]
1,CC(C)=CCOc1cc2oc(=O)ccc2cc1O,98
2,O=c1cc(-c2cc(O)c(O)c(O)c2)oc2cc(O)cc(O)c12,106
3,COC(=O)C[C@H]1C2(C)CC34OC5(C)O[C@@]6([C@H](OC(C)=O)C(OC(C)=O)[C@]7(C)C(/C(=C(/O)C(C)C)C(=O)O[C@H]7c7ccoc7)[C@@]6(O5)[C@H](OC(C)=O)[C@@]3(O)C2OC(=O)C(C)C)[C@]14C (some centres undefined),102
4,O=C(N[C@H](CO)[C@H](O)c1ccc([N+](=O)[O-])cc1)C(Cl)Cl,101
5,O=C(O)CCC(=O)OC[C@@H](NC(=O)C(Cl)Cl)[C@H](O)c1ccc([N+](=O)[O-])cc1,40.2
6,CCCCCCCCCCCCCCCC(=O)OC[C@@H](NC(=O)C(Cl)Cl)[C@H](O)c1ccc([N+](=O)[O-])cc1,96.2
7,C[C@@H]1CC[C@@]23CCC4(C)[C@@](C=CC5[C@@]6(C)CCC(=O)C(C)(C)C6CC[C@]54C)(OC2=O)C3[C@H]1C (some centres undefined),95.6
8,Oc1cc(O)c2c(c1)O[C@H](c1cc(O)c(O)c(O)c1)[C@H](O)C2,97.9
9,COc1ccc2c(c1)OC[C@@H](Cc1ccc(OC)c(OC)c1)[C@@H]2O,82.3
10,CCCCCC/C=C\CCCCCCCc1cccc(O)c1C(=O)O,81.2
11,CC(=O)O[C@H]1CC[C@@]2(C)[C@H](CC[C@@H]3[C@@H]2CC[C@]2(C)[C@@H]4[C@H](C[C@@H]32)O[C@]2(CC[C@@H](C)CO2)[C@H]4C)C1,94.2
12,COC1=C2C[C@@H](C)C[C@H](OC)[C@H](O)[C@@H](C)/C=C(\C)[C@H](OC(N)=O)[C@@H](OC)/C=C\C=C(/C)C(=O)NC(=CC1=O)C2=O [Geldanamycin],0.865
13,CO[C@H]1/C=C\C=C(/C)C(=O)NC2=CC(=O)C(NCCN(C)C)=C(C[C@@H](C)C[C@H](OC)[C@H](O)[C@@H](C)/C=C(\C)[C@@H]1OC(N)=O)C2=O [17-DMAG HCl (Alvespimycin)],2.31
14,C=CCNC1=C2C[C@@H](C)C[C@H](OC)[C@H](O)[C@@H](C)/C=C(\C)[C@H](OC(N)=O)[C@@H](OC)/C=C\C=C(/C)C(=O)NC(=CC1=O)C2=O [17-AAG (Tanespimycin)],29.1
15,C=C1[C@@H]([C@@]2(C)C=CC(=O)C(C)(C)[C@@H]2CC(=O)OC)CC[C@@]2(C)[C@H](c3ccoc3)OC(=O)[C@H]3O[C@]132,102
16,COC1=CC(=O)C=C(OC)C1=O,91.5
17,COc1cc(OC)c(C(C)=O)c(O)c1C,111
18,CN[C@@H](C)C(=O)N[C@H]1CN(C(=O)CC(C)C)CC[C@H]2CC[C@@H](C(=O)NC(c3ccccc3)c3ccccc3)N2C1=O,68.5
19,CON,109
20,CC(=O)OC/C=C(\C)CC/C=C(\C)CC/C=C(\C)CC/C=C(\C)CC/C=C(\C)CC/C=C(\C)CC/C=C(\C)CC/C=C(\C)CCC=C(C)C,106
21,O=C1C=C2CC3(O)COc4c(ccc(O)c4O)C3=C2C=C1O (centres undefined),97.6
22,Cc1c2oc3c(C)ccc(C(=O)N[C@@H]4C(=O)N[C@H](C(C)C)C(=O)N5CCC[C@H]5C(=O)N(C)CC(=O)N(C)[C@@H](C(C)C)C(=O)O[C@@H]4C)c3nc-2c(C(=O)N[C@@H]2C(=O)N[C@H](C(C)C)C(=O)N3CCC[C@H]3C(=O)N(C)CC(=O)N(C)[C@@H](C(C)C)C(=O)O[C@@H]2C)c(N)c1=O,1.96
